The panel holds about 83,000 compounds, 20% with a hit somewhere; the sample as a whole holds those more often.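 Compound tested at a single concentration for 48 hours in 96-well plates; a percent growth value below 10 was scored as active.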 The source made the active and inactive calls.
Experiments:
Test in all cases: NCI-60 one-dose screen, 48 h (100 = growth as untreated, 0 = no growth, -100 = all killed)
Conditions in all cases: 10 µM unless noted
NCI-H23 lung = test system: NCI-H23 lung
NCI-H226 lung = test system: NCI-H226 lung
NCI-H322M lung = test system: NCI-H322M lung
HOP-62 NSCLC = test system: HOP-62 NSCLC
NCI-H460 lung = test system: NCI-H460 lung
HOP-92 NSCLC = test system: HOP-92 NSCLC
NCI-H522 lung = test system: NCI-H522 lung
A549/ATCC NSCLC = test system: A549/ATCC NSCLC
786-0 renal = test system: 786-0 renal
COLO 205 colon = test system: COLO 205 colon

Measured: growth

CCOC(=O)C(C#N)=C1CCN(C)CC1
inactive: NCI-H23 lung 94.3% | NCI-H226 lung 111% | NCI-H322M lung 107% | HOP-62 NSCLC 104% | NCI-H460 lung 111% | HOP-92 NSCLC 97.9% | NCI-H522 lung 105% | A549/ATCC NSCLC 101% | 786-0 renal 110% | COLO 205 colon 108%

O=[N+]([O-])c1c(Cl)ncnc1Cl
inactive: NCI-H23 lung 111% | NCI-H226 lung 100% | NCI-H322M lung 125% | HOP-62 NSCLC 104% | NCI-H460 lung 93.2% | HOP-92 NSCLC 85.7% | NCI-H522 lung 97.3% | A549/ATCC NSCLC 92.8% | 786-0 renal 109% | COLO 205 colon 113%

COc1ccc(/C=C\C(=O)/C=C/c2ccc(OC)cc2)cc1
inactive: NCI-H23 lung 84.7% | NCI-H226 lung 81.4% | NCI-H322M lung 99.6% | HOP-62 NSCLC 95.4% | NCI-H460 lung 107% | HOP-92 NSCLC 109% | NCI-H522 lung 94.7% | A549/ATCC NSCLC 102% | 786-0 renal 83.5% | COLO 205 colon 107%

CC1CCC(C)(C)c2ccccc21 (stereo not given)
inactive: NCI-H23 lung 97.2% | NCI-H226 lung 90% | NCI-H322M lung 98.9% | HOP-62 NSCLC 99.9% | NCI-H460 lung 109% | HOP-92 NSCLC 116% | NCI-H522 lung 93.6% | A549/ATCC NSCLC 98.2% | 786-0 renal 101% | COLO 205 colon 104%

Cc1cccc2ccccc12
inactive: NCI-H23 lung 104% | NCI-H226 lung 97% | NCI-H322M lung 103% | HOP-62 NSCLC 102% | NCI-H460 lung 104% | HOP-92 NSCLC 100% | NCI-H522 lung 97.3% | A549/ATCC NSCLC 96.9% | 786-0 renal 97.9% | COLO 205 colon 117%

O=[N+]([O-])c1ccc(-c2nc(N(CCO)CCO)c3ccccc3n2)o1
active: NCI-H23 lung -64.9% | NCI-H226 lung -24.7% | NCI-H322M lung -31% | HOP-62 NSCLC -20.7% | NCI-H460 lung -41.6% | HOP-92 NSCLC -44.8% | NCI-H522 lung -54% | A549/ATCC NSCLC -0.496% | 786-0 renal -40.4% | COLO 205 colon -87.1%

COC(=O)C1(CC(C)=O)NC(=S)NC(=O)C1C#N (stereo not given)
inactive: NCI-H23 lung 99.5% | NCI-H226 lung 108% | NCI-H322M lung 108% | HOP-62 NSCLC 104% | NCI-H460 lung 134% | HOP-92 NSCLC 102% | NCI-H522 lung 98.6% | A549/ATCC NSCLC 106% | 786-0 renal 105% | COLO 205 colon 117%

O=C(c1ccc(Cl)cc1)N1CCCCC1
inactive: NCI-H23 lung 95.6% | NCI-H226 lung 95.4% | NCI-H322M lung 106% | HOP-62 NSCLC 96.7% | NCI-H460 lung 101% | HOP-92 NSCLC 97.4% | NCI-H522 lung 93.6% | A549/ATCC NSCLC 95.4% | 786-0 renal 102% | COLO 205 colon 104%

CC(=O)Nc1ncc(S(=O)(=O)c2ccc([N+](=O)[O-])cc2)s1
inactive: NCI-H23 lung 117% | NCI-H226 lung 105% | NCI-H322M lung 113% | HOP-62 NSCLC 93.2% | NCI-H460 lung 113% | HOP-92 NSCLC 110% | NCI-H522 lung 94.3% | A549/ATCC NSCLC 103% | 786-0 renal 98% | COLO 205 colon 106%

CC(C)Sc1ncnc2nc[nH]c12
inactive: NCI-H23 lung 114% | NCI-H226 lung 102% | NCI-H322M lung 122% | HOP-62 NSCLC 105% | NCI-H460 lung 99.4% | HOP-92 NSCLC 91.7% | NCI-H522 lung 109% | A549/ATCC NSCLC 91.6% | 786-0 renal 101% | COLO 205 colon 96.8%

O=C(NC1CCCCC1)c1ccc(Cl)cc1
inactive: NCI-H23 lung 95.7% | NCI-H226 lung 92.5% | NCI-H322M lung 98.1% | HOP-62 NSCLC 92.8% | NCI-H460 lung 101% | HOP-92 NSCLC 95% | NCI-H522 lung 96.2% | A549/ATCC NSCLC 99.9% | 786-0 renal 103% | COLO 205 colon 109%

Nc1nc(Cl)cc(Cl)n1
inactive: NCI-H23 lung 95.9% | NCI-H226 lung 101% | NCI-H322M lung 99% | HOP-62 NSCLC 85.2% | NCI-H460 lung 106% | HOP-92 NSCLC 113% | NCI-H522 lung 81.9% | A549/ATCC NSCLC 81% | 786-0 renal 103% | COLO 205 colon 96.8%

CC(=O)C1C(=O)C(=O)N(c2cccc([N+](=O)[O-])c2)C1=O (stereo not given)
inactive: NCI-H23 lung 99% | NCI-H226 lung 92.3% | NCI-H322M lung 114% | HOP-62 NSCLC 105% | NCI-H460 lung 105% | HOP-92 NSCLC 95.6% | NCI-H522 lung 104% | A549/ATCC NSCLC 109% | 786-0 renal 96.8% | COLO 205 colon 111%

O=C(OCc1ccccc1)n1nnc2ccccc21
inactive: NCI-H23 lung 115% | NCI-H226 lung 108% | NCI-H322M lung 105% | HOP-62 NSCLC 110% | NCI-H460 lung 109% | HOP-92 NSCLC 116% | NCI-H522 lung 100% | A549/ATCC NSCLC 102% | 786-0 renal 98.7% | COLO 205 colon 111%

Cc1ccc2nc(-c3ccc(N=Cc4ccccc4O)cc3)sc2c1
inactive: NCI-H23 lung 84.4% | NCI-H226 lung 70.7% | NCI-H322M lung 82.8% | HOP-62 NSCLC 77.9% | NCI-H460 lung 104% | HOP-92 NSCLC 78.1% | NCI-H522 lung 61.3% | A549/ATCC NSCLC 71.9% | 786-0 renal 77.5% | COLO 205 colon 140%

Cc1cc(CC(=O)NCCO)n(CCO)c(=O)c1
inactive: NCI-H23 lung 101% | NCI-H226 lung 105% | NCI-H322M lung 103% | HOP-62 NSCLC 91% | NCI-H460 lung 103% | HOP-92 NSCLC 115% | NCI-H522 lung 93.8% | A549/ATCC NSCLC 94.1% | 786-0 renal 108% | COLO 205 colon 104%

CC(=O)c1cccc(NS(=O)(=O)c2ccc(C)cc2)c1
inactive: NCI-H23 lung 83.9% | NCI-H226 lung 91% | NCI-H322M lung 103% | HOP-62 NSCLC 89.9% | NCI-H460 lung 102% | HOP-92 NSCLC 74.4% | NCI-H522 lung 64.4% | A549/ATCC NSCLC 100% | 786-0 renal 89.5% | COLO 205 colon 117%

CC(O)C(F)(F)C(F)(F)C(F)(F)F (stereo not given)
inactive: NCI-H23 lung 111% | NCI-H226 lung 102% | NCI-H322M lung 114% | HOP-62 NSCLC 104% | NCI-H460 lung 110% | HOP-92 NSCLC 117% | NCI-H522 lung 93.8% | A549/ATCC NSCLC 110% | 786-0 renal 102% | COLO 205 colon 116%

CN(CCCN(C)CCC1CCCCC1)CCC1CCCCC1
inactive: NCI-H23 lung 64.1% | NCI-H226 lung 66.9% | NCI-H322M lung 94.6% | HOP-62 NSCLC 57.3% | NCI-H460 lung 29% | HOP-92 NSCLC 21.3% | NCI-H522 lung 69.6% | A549/ATCC NSCLC 83.7% | 786-0 renal 53.2%
active: COLO 205 colon -81%

CCOC(=O)C1(N)CCCCC1
inactive: NCI-H23 lung 96.8% | NCI-H226 lung 98.6% | NCI-H322M lung 107% | HOP-62 NSCLC 102% | NCI-H460 lung 112% | HOP-92 NSCLC 102% | NCI-H522 lung 96.8% | A549/ATCC NSCLC 100% | 786-0 renal 101% | COLO 205 colon 110%

FC(F)(F)c1cc(NC2=NCCN=C(Nc3cc(C(F)(F)F)cc(C(F)(F)F)c3)SS2)cc(C(F)(F)F)c1
active: HOP-92 NSCLC 0.524%
inactive: NCI-H23 lung 47.2% | NCI-H226 lung 67.9% | NCI-H322M lung 90.1% | HOP-62 NSCLC 74.8% | NCI-H460 lung 40% | NCI-H522 lung 13.1% | A549/ATCC NSCLC 49.1% | 786-0 renal 70.6% | COLO 205 colon 49.1%

CC(=O)c1cccc(O)c1
inactive: NCI-H23 lung 96.6% | NCI-H226 lung 103% | NCI-H322M lung 106% | HOP-62 NSCLC 93% | NCI-H460 lung 105% | HOP-92 NSCLC 103% | NCI-H522 lung 88.9% | A549/ATCC NSCLC 98.9% | 786-0 renal 96% | COLO 205 colon 110%

C=CCC(OC(C)=O)c1ccc(OC)c(OC)c1 (stereo not given)
inactive: NCI-H23 lung 109% | NCI-H226 lung 119% | NCI-H322M lung 105% | HOP-62 NSCLC 110% | NCI-H460 lung 106% | HOP-92 NSCLC 108% | NCI-H522 lung 92.1% | A549/ATCC NSCLC 104% | 786-0 renal 115% | COLO 205 colon 113%

C=C(OC(C)=O)c1ccccc1
inactive: NCI-H23 lung 97.1% | NCI-H226 lung 107% | NCI-H322M lung 113% | HOP-62 NSCLC 85.5% | NCI-H460 lung 102% | HOP-92 NSCLC 87.5% | NCI-H522 lung 88.5% | A549/ATCC NSCLC 86.7% | 786-0 renal 104% | COLO 205 colon 109%

CC(C)(C)NCCC(O)c1cc(C(F)(F)F)nc2c(C(F)(F)F)cccc12 (stereo not given)
inactive: NCI-H23 lung 95.5% | NCI-H226 lung 75.2% | NCI-H322M lung 76.2% | HOP-62 NSCLC 68.3% | NCI-H460 lung 44.4% | HOP-92 NSCLC 40.2% | NCI-H522 lung 76.2% | A549/ATCC NSCLC 57.5% | 786-0 renal 80.3% | COLO 205 colon 97.7%

CCOC(=O)C(=O)CC(=O)c1ccccc1
active: NCI-H460 lung -12.5%
inactive: NCI-H23 lung 95.4% | NCI-H226 lung 86.6% | NCI-H322M lung 94.5% | HOP-62 NSCLC 94.9% | HOP-92 NSCLC 79.6% | NCI-H522 lung 98.8% | A549/ATCC NSCLC 96.5% | 786-0 renal 103% | COLO 205 colon 100%

CC(=O)c1ccc(C)cc1
inactive: NCI-H23 lung 104% | NCI-H226 lung 102% | NCI-H322M lung 90% | HOP-62 NSCLC 107% | NCI-H460 lung 106% | HOP-92 NSCLC 88.3% | NCI-H522 lung 103% | A549/ATCC NSCLC 114% | 786-0 renal 120% | COLO 205 colon 116%

N#CC1(O)CCCCC1
inactive: NCI-H23 lung 114% | NCI-H226 lung 100% | NCI-H322M lung 97.8% | HOP-62 NSCLC 95.2% | NCI-H460 lung 107% | HOP-92 NSCLC 96.5% | NCI-H522 lung 88.6% | A549/ATCC NSCLC 92.1% | 786-0 renal 105% | COLO 205 colon 109%

CC(C)(CC(=O)O)CC(=O)O
inactive: NCI-H23 lung 100% | NCI-H226 lung 96.5% | NCI-H322M lung 96.7% | HOP-62 NSCLC 111% | NCI-H460 lung 102% | HOP-92 NSCLC 96.6% | NCI-H522 lung 98.5% | A549/ATCC NSCLC 101% | 786-0 renal 102% | COLO 205 colon 119%

CCCCOC(=O)c1ccccc1O
inactive: NCI-H23 lung 108% | NCI-H226 lung 105% | NCI-H322M lung 112% | HOP-62 NSCLC 110% | NCI-H460 lung 113% | HOP-92 NSCLC 111% | NCI-H522 lung 125% | A549/ATCC NSCLC 113% | 786-0 renal 109% | COLO 205 colon 115%

Reference: PubChem BioAssay (NCI)
